A number with no mark means an inactive call. Unless noted, the call rests on the fitted dose curve. Records with an inconclusive call do not appear.
Test system: not listed separately
Experiment: qHTS assay to identify small molecule antagonists of the estrogen receptor beta (ER-beta) signaling pathway - cell viability counter screen (AID 1259382; active means well fitted cell-killing curve with a large enough effect in the repeat runs;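 further: HEK293T cells carrying ER-beta-UAS-bla reporter stimulated with estradiol; nearly all actives have a fitted effect of over 55% in size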)
Details: ER-beta-UAS-bla HEK293T viability, CellTiter-Glo luminescence, 16 h; series mostly up to 92.4 µM; activity change, negative = cytotoxicity: at the top concentration
Outline: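 Luminescent ATP read-out (CellTiter-Glo, 30 min, RT) taken in the same wells as the bla reporter assay. HEK293T ER-beta-UAS-bla cells in 2% charcoal-stripped FBS were exposed to compounds with 1nM E2 for 16 hr at 37C.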
On the % scale 0 is the no-effect control and ±100 the full control effect.

Row | Structure (SMILES) | activity change, negative = cytotoxicity
1 | Fc1ccccc1 | -0.704%
2 | CC1=C(O)C(=O)C(C)O1 (stereo not given) | 1.43%
3 | C/C(CC(C)C)=N\O | 7.55%
4 | O=C(Cn1ccnc1[N+](=O)[O-])NCc1ccccc1 | 14.7% [at 42.5 µM]
5 | CC1(C)Oc2ccc(C#N)cc2[C@@H](N2CCCC2=O)[C@@H]1O | 7.31% [at 42.5 µM]
6 | [O]=[Mo](=[O])=[O] | -3.58% [at 19 µM]
7 | CCCCOCC(C)O (stereo not given) | 2.77%
8 | CCC(C)C(=O)OCCc1ccccc1 (stereo not given) | 2.88%
9 | COC(C)(OC)OC | 0.54%

Biological target: Estrogen receptor (Homo sapiens) (UniProt P03372)
Experiment: qHTS assay to identify small molecule agonists of the estrogen receptor alpha (ER-alpha) signaling pathway in the presence of an antagonist (AID 1259383); further: top concentration of the series differs between compounds; nearly all actives have a fitted effect of over 15% in size
Details: VM7Luc4E2 cells, ERE-luciferase, +ICI-182,780, 22 h; series mostly up to 92.4 µM; activation: at the top concentration
Outline: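 Luciferase luminescence (ONE-Glo, 30min at room temperature) measured in VM7Luc4E2 cells after 22hr compound exposure at 15 concentrations, with 10.0nM ICI-182,780 final present; cells express endogenous ER-alpha and carry four EREs upstream of luciferase.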

Sequence of Estrogen receptor (Homo sapiens) (P03372 whole entry, looked up): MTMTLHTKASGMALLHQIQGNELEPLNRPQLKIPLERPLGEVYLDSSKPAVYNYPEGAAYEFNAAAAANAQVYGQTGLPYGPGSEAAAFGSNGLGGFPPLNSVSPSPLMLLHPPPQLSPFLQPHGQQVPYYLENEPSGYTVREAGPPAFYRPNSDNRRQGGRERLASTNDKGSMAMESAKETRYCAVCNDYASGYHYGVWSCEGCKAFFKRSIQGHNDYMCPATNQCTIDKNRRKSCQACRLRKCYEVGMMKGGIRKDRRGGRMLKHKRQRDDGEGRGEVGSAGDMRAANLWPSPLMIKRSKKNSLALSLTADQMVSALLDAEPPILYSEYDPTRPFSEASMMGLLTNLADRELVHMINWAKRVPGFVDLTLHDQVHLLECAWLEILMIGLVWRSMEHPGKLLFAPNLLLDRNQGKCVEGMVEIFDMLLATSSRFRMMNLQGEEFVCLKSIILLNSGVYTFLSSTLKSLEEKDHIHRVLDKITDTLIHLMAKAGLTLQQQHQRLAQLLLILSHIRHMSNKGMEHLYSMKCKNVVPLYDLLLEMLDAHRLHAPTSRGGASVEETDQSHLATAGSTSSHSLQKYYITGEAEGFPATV

Row | Structure (SMILES) | activation
10 | OC1OCCOC1O (stereo not given) | -0.861%
11 | CC(C)(CO)C(O)C(=O)NCCCO (stereo not given) | -0.526%
12 | CCC(C)C(C)=O (stereo not given) | 0.304%
13 | Cc1ccccc1C(N)=O | 0.365%
14 | CCCc1ccc(O)cc1 | 0.994%
15 | CCc1occc(=O)c1O | 0.209%
16 | CC1(C)CC(OC(=O)CCCCCCCCC(=O)OC2CC(C)(C)NC(C)(C)C2)CC(C)(C)N1 | -0.324% [at 19 µM]
17 | CC1CC(=O)CC(C)(C)C1 (stereo not given) | 0.838%
18 | CCCCOC(=O)C(C)O (stereo not given) | 1.17%
19 | CC1CCc2c(N3CCC(O)CC3)c(F)cc3c(=O)c(C(=O)O)cn1c23 (stereo not given) | -0.329% [at 42.5 µM]
20 | COP(=O)(O)OP(=O)(O)OC | 2.81%
21 | CCCC(=O)Nc1ccc(OCC(O)CNC(C)C)c(C(C)=O)c1 (stereo not given) | 1.8% [at 42.5 µM]
22 | CN(C)C(C)(C)CO | -0.144%
23 | CC(C)Nc1ccccc1 | -0.157%
24 | C=CC/C=C/C | 1.01%
25 | COc1ccc2c(c1)c1c3n2CCN(C)C3=NCC1 | -0.114% [at 42.5 µM]
26 | CN(C)CCOC(=O)C(c1ccccc1)C1(O)CCCC1 (stereo not given) | -1.49% [at 42.5 µM]
27 | COC(=O)c1cc(Cl)cc(Cl)c1 | -0.0294%
28 | CC1(C)[C@H]2CC[C@](C)(C2)[C@H]1O | -0.0505%

Row | Structure (SMILES) | activation
29 | COCCc1ccccn1 | 1.94% [at 42.5 µM]
30 | COC(=O)CCCCC(CCSS/C(CCO)=C(\C)N(C=O)Cc1cnc(C)nc1N)SC(C)=O (stereo not given) | 0.179% [at 42.5 µM]
31 | CC12CCC(C1)C(C)(C)C2O (stereo not given) | -0.765%
32 | COc1cc(/C=C/C(N)=O)cc(OC)c1OC | -0.561% [at 42.5 µM]
33 | CCOc1cccc(N)c1 | 0.857%
34 | CCOC(=O)CC1(C)OCC(C)O1 (stereo not given) | -0.367%
35 | Cc1cc(C)c(C(=O)O)c(C)c1 | 0.791%
36 | CCCSSCCC | 0.235%
37 | CC(=O)OC1CCCCC1C(C)(C)C (stereo not given) | 0.296%
38 | Fc1ccccc1 | -0.756%
39 | CC1=C(O)C(=O)C(C)O1 (stereo not given) | 0.0172%
40 | C/C(CC(C)C)=N\O | -2.24%
41 | O=C(Cn1ccnc1[N+](=O)[O-])NCc1ccccc1 | 0.856% [at 42.5 µM]
42 | CC1(C)Oc2ccc(C#N)cc2[C@@H](N2CCCC2=O)[C@@H]1O | -1.78% [at 42.5 µM]
43 | [O]=[Mo](=[O])=[O] | -1.83% [at 19 µM]
44 | CCCCOCC(C)O (stereo not given) | -0.776%
45 | CCC(C)C(=O)OCCc1ccccc1 (stereo not given) | -0.79%
46 | COC(C)(OC)OC | -2.31%

Test system: not listed separately
Experiment: qHTS assay to identify small molecule agonists or antagonists of the thyroid stimulating hormone receptor (TSHR) signaling pathway - wild type cell line counter screen (AID 1259384)
Details: HEK293 wild type, cAMP HTRF counter-screen, active compounds read high; series mostly up to 92.4 µM; cAMP activity change: at the top concentration
Outline: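 Wild-type Hek293 cells, 800/well, 18 h at 37C, then compound with Ro20-1724 for 30 min RT. cAMP by HTRF (cAMP-d2/anti-cAMP cryptate), 1 h RT, fluorescence read. 15 concentrations, triplicates.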

Row | Structure (SMILES) | cAMP activity change
47 | OC1OCCOC1O (stereo not given) | 3.23%
48 | CC(C)(CO)C(O)C(=O)NCCCO (stereo not given) | -3.16%
49 | CCC(C)C(C)=O (stereo not given) | 6.49%
50 | Cc1ccccc1C(N)=O | -2.91%
51 | CCCc1ccc(O)cc1 | 5.04%
52 | CCc1occc(=O)c1O | 2.16%
53 | CC1(C)CC(OC(=O)CCCCCCCCC(=O)OC2CC(C)(C)NC(C)(C)C2)CC(C)(C)N1 | -0.26% [at 18.9 µM]
54 | CC1CC(=O)CC(C)(C)C1 (stereo not given) | 2.39%
55 | CCCCOC(=O)C(C)O (stereo not given) | 0.0393%
56 | CC1CCc2c(N3CCC(O)CC3)c(F)cc3c(=O)c(C(=O)O)cn1c23 (stereo not given) | -3.01% [at 42.5 µM]
57 | COP(=O)(O)OP(=O)(O)OC | -3.12%
58 | CCCC(=O)Nc1ccc(OCC(O)CNC(C)C)c(C(C)=O)c1 (stereo not given) | -2.16% [at 42.5 µM]
59 | CN(C)C(C)(C)CO | -3.67%
60 | CC(C)Nc1ccccc1 | -3.03%
61 | C=CC/C=C/C | 3.85%
62 | COc1ccc2c(c1)c1c3n2CCN(C)C3=NCC1 | 2.35% [at 42.5 µM]
63 | CN(C)CCOC(=O)C(c1ccccc1)C1(O)CCCC1 (stereo not given) | 0.255% [at 42.5 µM]
64 | COC(=O)c1cc(Cl)cc(Cl)c1 | -2.92%
65 | CC1(C)[C@H]2CC[C@](C)(C2)[C@H]1O | 6.83%

Row | Structure (SMILES) | cAMP activity change
66 | COCCc1ccccn1 | -0.269% [at 42.5 µM]
67 | COC(=O)CCCCC(CCSS/C(CCO)=C(\C)N(C=O)Cc1cnc(C)nc1N)SC(C)=O (stereo not given) | 2.14% [at 42.5 µM]
68 | CC12CCC(C1)C(C)(C)C2O (stereo not given) | -0.227%
69 | COc1cc(/C=C/C(N)=O)cc(OC)c1OC | 9.64% [at 42.5 µM]
70 | CCOc1cccc(N)c1 | 6.14%
71 | CCOC(=O)CC1(C)OCC(C)O1 (stereo not given) | -4.92%
72 | Cc1cc(C)c(C(=O)O)c(C)c1 | 1.25%
73 | CCCSSCCC | 1.81%
74 | CC(=O)OC1CCCCC1C(C)(C)C (stereo not given) | 1.12%
75 | Fc1ccccc1 | 6.03%
76 | CC1=C(O)C(=O)C(C)O1 (stereo not given) | -6.56%
77 | C/C(CC(C)C)=N\O | -2.89%
78 | O=C(Cn1ccnc1[N+](=O)[O-])NCc1ccccc1 | -4.52% [at 42.5 µM]
79 | CC1(C)Oc2ccc(C#N)cc2[C@@H](N2CCCC2=O)[C@@H]1O | -3.09% [at 42.5 µM]
80 | [O]=[Mo](=[O])=[O] | -1.05% [at 18.9 µM]
81 | CCCCOCC(C)O (stereo not given) | 0.328%
82 | CCC(C)C(=O)OCCc1ccccc1 (stereo not given) | 3.05%
83 | COC(C)(OC)OC | -5.03%

Biological target: Thyrotropin receptor (Homo sapiens) (UniProt P16473)
Experiment: qHTS assay to identify small molecule antagonists of the thyroid stimulating hormone receptor (TSHR) signaling pathway (AID 1259385); further: nearly all actives have a fitted effect of over 20% in size
Details: TSHR-HEK293 cAMP HTRF, TSH-stimulated antagonist mode; series mostly up to 92.4 µM; activity change, negative = inhibition: at the top concentration
Outline: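 TSHR-HEK293 cells (800/well) plated 18 h, then compounds with Ro20-1724 and TSH at 1.5 ng/mL final, 30 min at room temperature. cAMP quantified by HTRF (cAMP-d2/anti-cAMP-cryptate, 1 h); 15 concentrations in triplicate.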

Sequence of Thyrotropin receptor (Homo sapiens) (P16473 whole entry, looked up): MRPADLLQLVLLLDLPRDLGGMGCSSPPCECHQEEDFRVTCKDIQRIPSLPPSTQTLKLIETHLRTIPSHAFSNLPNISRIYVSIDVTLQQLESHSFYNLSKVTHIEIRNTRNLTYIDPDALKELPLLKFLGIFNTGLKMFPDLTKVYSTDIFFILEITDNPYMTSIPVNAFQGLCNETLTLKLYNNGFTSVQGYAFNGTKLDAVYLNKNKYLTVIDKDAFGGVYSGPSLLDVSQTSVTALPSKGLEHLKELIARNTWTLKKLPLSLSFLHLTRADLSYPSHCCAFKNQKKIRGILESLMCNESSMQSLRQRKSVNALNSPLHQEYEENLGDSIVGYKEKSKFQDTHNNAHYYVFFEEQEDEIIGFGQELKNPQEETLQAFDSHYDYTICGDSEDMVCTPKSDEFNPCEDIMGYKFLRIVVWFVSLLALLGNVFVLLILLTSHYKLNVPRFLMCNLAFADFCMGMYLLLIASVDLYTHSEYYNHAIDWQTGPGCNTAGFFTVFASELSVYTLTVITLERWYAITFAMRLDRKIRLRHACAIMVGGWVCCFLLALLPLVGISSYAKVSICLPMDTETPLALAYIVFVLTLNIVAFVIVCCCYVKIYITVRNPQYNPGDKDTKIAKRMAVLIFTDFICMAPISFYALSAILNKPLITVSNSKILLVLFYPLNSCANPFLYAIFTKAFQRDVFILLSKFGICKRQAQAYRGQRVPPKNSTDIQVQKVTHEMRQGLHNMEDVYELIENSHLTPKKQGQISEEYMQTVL

Row | Structure (SMILES) | activity change, negative = inhibition
84 | OC1OCCOC1O (stereo not given) | 1.95%
85 | CC(C)(CO)C(O)C(=O)NCCCO (stereo not given) | -0.581%
86 | CCC(C)C(C)=O (stereo not given) | -4.75%
87 | Cc1ccccc1C(N)=O | -10.9%
88 | CCCc1ccc(O)cc1 | 1.68%
89 | CCc1occc(=O)c1O | 0.322%
90 | CC1(C)CC(OC(=O)CCCCCCCCC(=O)OC2CC(C)(C)NC(C)(C)C2)CC(C)(C)N1 | -9.89% [at 19 µM]
91 | CC1CC(=O)CC(C)(C)C1 (stereo not given) | 2.41%
92 | CCCCOC(=O)C(C)O (stereo not given) | 0.626%
93 | CC1CCc2c(N3CCC(O)CC3)c(F)cc3c(=O)c(C(=O)O)cn1c23 (stereo not given) | -6.41% [at 42.5 µM]
94 | COP(=O)(O)OP(=O)(O)OC | 0.439%
95 | CCCC(=O)Nc1ccc(OCC(O)CNC(C)C)c(C(C)=O)c1 (stereo not given) | -4.2% [at 42.5 µM]
96 | CN(C)C(C)(C)CO | 1.91%
97 | CC(C)Nc1ccccc1 | 0.115%
98 | C=CC/C=C/C | 6.58%
99 | COc1ccc2c(c1)c1c3n2CCN(C)C3=NCC1 | 1.87% [at 42.5 µM]
100 | CN(C)CCOC(=O)C(c1ccccc1)C1(O)CCCC1 (stereo not given) | -0.219% [at 42.5 µM]
101 | COC(=O)c1cc(Cl)cc(Cl)c1 | 0.489%
102 | CC1(C)[C@H]2CC[C@](C)(C2)[C@H]1O | 0.592%

Row | Structure (SMILES) | activity change, negative = inhibition
103 | COCCc1ccccn1 | 0.35% [at 42.5 µM]
104 | COC(=O)CCCCC(CCSS/C(CCO)=C(\C)N(C=O)Cc1cnc(C)nc1N)SC(C)=O (stereo not given) | 6.32% [at 42.5 µM]
105 | CC12CCC(C1)C(C)(C)C2O (stereo not given) | 0.901%
106 | COc1cc(/C=C/C(N)=O)cc(OC)c1OC | 0.167% [at 42.5 µM]
107 | CCOc1cccc(N)c1 | -0.333%
108 | CCOC(=O)CC1(C)OCC(C)O1 (stereo not given) | 1.23%
109 | Cc1cc(C)c(C(=O)O)c(C)c1 | -5.34%
110 | CCCSSCCC | 0%
111 | CC(=O)OC1CCCCC1C(C)(C)C (stereo not given) | -0.142%
112 | Fc1ccccc1 | 0.955%
113 | CC1=C(O)C(=O)C(C)O1 (stereo not given) | 1.73%
114 | C/C(CC(C)C)=N\O | -0.266%
115 | O=C(Cn1ccnc1[N+](=O)[O-])NCc1ccccc1 | 2.15% [at 42.5 µM]
116 | CC1(C)Oc2ccc(C#N)cc2[C@@H](N2CCCC2=O)[C@@H]1O | -2.33% [at 42.5 µM]
117 | [O]=[Mo](=[O])=[O] | 4.59% [at 19 µM]
118 | CCCCOCC(C)O (stereo not given) | 2.41%
119 | CCC(C)C(=O)OCCc1ccccc1 (stereo not given) | -10.4%
120 | COC(C)(OC)OC | -1.61%

Reference: PubChem BioAssay (Tox21)
